The record followed here is PubChem BioAssay (Tox21).

Inconclusive results are not listed. A call without a number means that no potency is given here. A number with no mark means an inactive call. Active and inactive are the calls of the source. The call rests on the fitted dose curve.

A short description of the test: qHTS assay to identify small molecule agonists of H2AX - cell viability counter screen (AID 1224847). Further: top concentration of the series differs between compounds; nearly all actives have a fitted effect of over 30% in size. The conditions noted are these: CHO-K1 viability, CellTiter-Glo luminescence, 3 h; series mostly up to 154 µM. Summed up: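 Wild-type CHO-K1 cells (10% FBS medium) were plated overnight at 37C, exposed to compounds at 15 concentrations for 3 hr at 37C (0.76% DMSO final), and viability was read as CellTiter-Glo luminescence after 30 min at room temperature.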
Background: qHTS replaces the single test concentration by a dilution series.
Regarding `CC(=O)Nc1ccc(C)cc1`, the Potency entry was “inactive”.

On to `CCC1COC(=O)O1` (stereo unspecified), for which the Potency result is “inactive”.

Turning to `C[CH2][Ge]([Cl])([CH2]C)[CH2]C`, the Potency entry was “inactive”.

Take `Cc1cccc(Nc2ccncc2S(=O)(=O)NC(=O)NC(C)C)c1`: the Potency entry was “inactive”.

Turning to `Oc1ccccc1Cc1ccccc1O`, the Potency entry is “inactive”.

With `CCCCCN(CCCOC)C(=O)C(CCC(=O)O)NC(=O)c1ccc(Cl)c(Cl)c1` (stereo unspecified), the Potency result is “inactive”.

Turning to `NS(=O)(=O)c1ccccc1OC(F)(F)F`, the Potency entry is “inactive”.

`CC(=O)OCCCc1ccccc1`: the Potency result is “inactive”.

Take `CN[C@@H]1[C@@H](O)[C@@H](O[C@@H]2[C@H](O)[C@H](O[C@H]3OC(CN)=CC[C@H]3N)[C@@H](N)C[C@H]2N)OCC1(C)O` (stereo partly specified): the Potency entry was “inactive”.

For `CCC(C)(C)C1CCC(=O)CC1`, the Potency entry was “inactive”.

For `Cc1ccccc1C`, the Potency entry was “inactive”.

Turning to `NC(=O)NNC(N)=O`, the Potency result was “inactive”.

As for `CCCCCCCCCCCCCCCC(=O)NCCO`, the Potency entry was “inactive”.

As to `O=C(O)c1ccc(OCCN2CCCCC2)cc1`, the Potency result is “inactive”.

For the compound `C=CCOc1c(Br)cc(Br)cc1Br`, the Potency result is “inactive”.

In the case of `O=CN1CCOCC1`, the Potency result is “inactive”.

On to `CCCCCCCCOC(C)=O`, for which the Potency result was “inactive”.

For the compound `CC(C)COC(=O)COc1ccc(Cl)cc1Cl`, the Potency entry was “inactive”.

Regarding `CCCCC(C)C(=O)O` (stereo unspecified), the Potency entry was “inactive”.

With `CCCCCCCCCCCCCCCCI`, the activity change, negative = cytotoxicity was -0.0372% [at 31.6 µM].

As for `COc1ccc(NS(=O)(=O)c2ccc(N)cc2)nn1`, the Potency entry is “inactive”.

For `O=c1[nH]c(=O)c2ccccc2o1`, the Potency result was “inactive”.

For `CNCc1ccccc1`, the Potency entry is “inactive”.

Take `O=C(COCCOCCOCC(=O)Nc1c(I)cc(I)c(C(=O)O)c1I)Nc1c(I)cc(I)c(C(=O)O)c1I`: the Potency entry was “inactive”.

Turning to `CCCCCCCCCCC`, the Potency result was “inactive”.

For `C=CCOc1c(Br)cc(C(C)(C)c2cc(Br)c(OCC=C)c(Br)c2)cc1Br`, the Potency result was “inactive”.
